The nature of test [1]: qHTS assay to identify small molecule agonists of the AP-1 signaling pathway - cell viability counter screen (AID 1159525; calls by dose curve; note: nearly all actives have a fitted effect of over 55% in size; note: potency is the fitted concentration of half-maximal effect). In outline: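 Intracellular ATP by Cell Titer Glo luminescence (30 min, RT) in the same ME-180 AP-1-bla wells after the 5 h compound exposure at 37 °C. Normalised to tetra n-octyl ammonium bromide and DMSO controls.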
(In general: qHTS replaces the single test concentration by a dilution series.)

A short description of test [2]: qHTS assay to identify small molecule agonists of the estrogen related receptor signaling pathway with the pleiotropic PPARgamma coactivator (PGC) from Tox21 10K library (AID 1224842). Note: % is set by controls: 0 for no effect and ±100 for the full control effect; nearly all actives have a fitted effect of over 15% in size. In short, it runs like this: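 Luminescence from One-Glo (30 min, room temperature) measured after PGC/ERR cells had 18 h at 37 C with pinned compound (23 nL in DMSO). Cells had been seeded at 2,000 per well and pre-incubated 6 h.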

The nature of test [3]: qHTS RealTime-Glo MT Cell Viability Assay in HepG2 cells - 40 hour (AID 1224870). Note: nearly all actives have a fitted effect of over 50% in size. Note: potency is the fitted concentration of half-maximal effect. In short, it runs like this:
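Real-time viability: cells seeded at 600 per well together with NanoLuc and cell-permeant prosubstrate, compounds added after 5 h incubation. Luminescence tracked at 0, 8, 16, 24, 32 and 40 h of exposure.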

The nature of test [4]: A CellTox Green Cytotoxicity Assay to monitor cytotoxicity in HEK293 cells - 40 hour (AID 1224871). Note: nearly all actives have a fitted effect of over 45% in size. Note: potency is the fitted concentration of half-maximal effect. In short, it runs like this: (§1)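 Fluorescence from a DNA-binding dye excluded by viable cells was measured repeatedly in the same HEK293 wells (600 cells/well) during continuous compound exposure at 37 C. Each assay gives one read point: 0, 8, 16, 24, 32 or 40 h.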
Test [5] in a line: qHTS RealTime-Glo MT Cell Viability Assay in HEK293 cells - 40 hour (AID 1224874). For max response: % is set by controls: 0 for no effect and ±100 for the full control effect. Note: nearly all actives have a fitted effect of over 50% in size. Note: potency is the fitted concentration of half-maximal effect. The note with it: RealTime-Glo luminescence; max response: active compounds read low. In outline:
(§2)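 Luminescence, which tracks viable cell number through reduction of the prosubstrate to a NanoLuc substrate, was read over continuous 37 C culture. Cells (600/well) were premixed with reagent and rested 5 h before 23 nL of compound in DMSO was pinned.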

Test [6] is described as follows: A CellTox Green Cytotoxicity Assay to monitor cytotoxicity in HepG2 cells - 16 hour (AID 1224876). Note: nearly all actives have a fitted effect of over 45% in size. Note: potency is the fitted concentration of half-maximal effect. In short, it runs like this:
(§3)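 Real-time cytotoxicity: fluorescence of a cell-impermeant cyanine dye binding DNA of dead HepG2 cells, measured repeatedly (0–40 h) during compound exposure at 37 C. Cells seeded 600/well with reagent, dosed after 5 h.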

Test [7] is described as follows: qHTS RealTime-Glo MT Cell Viability Assay in HepG2 cells - 32 hour (AID 1224877). Note: nearly all actives have a fitted effect of over 55% in size. Note: potency is the fitted concentration of half-maximal effect. In outline:
(§4)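 HepG2 cells (600/well) were dispensed with RealTime-Glo reagents, incubated 5 h at 37 °C, then treated with compounds in DMSO for up to 40 h. Nonlytic NanoLuc luminescence reflecting viable cells was read at each stated time point.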

Test [8] is described as follows: qHTS RealTime-Glo MT Cell Viability Assay in HEK293 cells - 0 hour (AID 1224880). Note: top concentration of the series differs between compounds; % is set by controls: 0 for no effect and ±100 for the full control effect; nearly all actives have a fitted effect of over 45% in size. In outline: as §2
Test [9] in a line: A CellTox Green Cytotoxicity Assay to monitor cytotoxicity in HEK293 cells - 16 hour (AID 1224888). Note: nearly all actives have a fitted effect of over 35% in size. Note: potency is the fitted concentration of half-maximal effect. In short, it runs like this: as §1
The nature of test [10]: qHTS RealTime-Glo MT Cell Viability Assay in HepG2 cells - 0 hour (AID 1224889). Note: % is set by controls: 0 for no effect and ±100 for the full control effect; nearly all actives have a fitted effect of over 50% in size. In outline: as §4
Test [11] is described as follows: A CellTox Green Cytotoxicity Assay to monitor cytotoxicity in HepG2 cells - 8 hour (AID 1224890). Note: nearly all actives have a fitted effect of over 45% in size. Note: potency is the fitted concentration of half-maximal effect. In outline:
as §3

Test [12] is described as follows: qHTS assay to identify small molecule antagonists of the androgen receptor (AR) signaling pathway using the MDA cell line in the presence of 0.5 nM R1881 - cell viability counter screen (AID 1259242). Note: nearly all actives have a fitted effect of over 45% in size. Note: potency is the fitted concentration of half-maximal effect. In short, it runs like this: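 Live-cell protease activity was measured by CellTiter-Fluor fluorescence after 30 min. Before that, MDA-kb2 MMTV-luciferase cells had 16 hr at 37C without CO2, exposed to test compounds and 0.5 nM R1881 final.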

Test [13] in a line: qHTS assay to identify small molecule HDAC inhibitors - cell viability counter screen (AID 1259365). Note: series mostly up to about 92 µM; % is set by controls: 0 for no effect and ±100 for the full control effect; nearly all actives have a fitted effect of over 50% in size. In short, it runs like this: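 Luminescence from CellTiter-Glo, developed 30min at room temperature, reports viability of wild-type HCT-116 cells treated 2hr with compounds at 37 C and 5% CO2 after overnight plating.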
Test [14] is described as follows: qHTS assay to identify small molecule agonists or antagonists of the thyroid stimulating hormone receptor (TSHR) signaling pathway - wild type cell line counter screen (AID 1259384; calls by dose curve; note: % is set by controls: 0 for no effect and ±100 for the full control effect). In short, it runs like this:
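Counter screen in untransfected Hek293: compounds (15-point titration, triplicate) plus phosphodiesterase inhibitor Ro20-1724 added after 18 h plating; 30 min RT. Intracellular cAMP via competitive d2/cryptate immunoassay, 1 h incubation.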

Test [15] in a line: qHTS assay to identify small molecule agonists of the estrogen receptor alpha (ER-alpha) signaling pathway in the presence of an antagonist - cell viability counter screen (AID 1259386). Note: nearly all actives have a fitted effect of over 30% in size. Note: potency is the fitted concentration of half-maximal effect. In outline: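 Compounds tested at 15 concentrations for 22 h at 37C alongside 10.0nM (final) ICI-182,780 antagonist, in VM7Luc4E2 cells grown in phenol red-free, charcoal-stripped medium. Viability read by CellTiter-Fluor fluorescence after 1 h reagent incubation.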

Test [16] in a line: qHTS assay to identify small molecule antagonists of the TGF-beta/Smad signaling pathway - cell viability counter screen (AID 1346824). Note: nearly all actives have a fitted effect of over 50% in size. Note: potency is the fitted concentration of half-maximal effect. In short, it runs like this:
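Cytotoxicity counter-screen run in the same wells as the beta-lactamase Smad reporter read: CellTiter-Glo luminescence after 30 min at room temperature. HEK 293T SBE-bla cells had 5 hr compound exposure at 37 C with TGF-beta1 (0.25 ng/mL stock).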

The nature of test [17]: qHTS assay to identify small molecule agonists of the TGF-beta/Smad signaling pathway - cell viability counter screen (AID 1346829). In short, it runs like this:
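SBE-bla HEK 293T cells plated overnight, compound exposure 5 hr at 37 C. Viability read in the same wells by CellTiter-Glo luminescence after 30 min at room temperature, following the beta-lactamase read.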

Test [18] in a line: qHTS assay to identify small molecule agonists of the TGF-beta/Smad signaling pathway (AID 1346859; active = well fitted activation curve with a large enough effect in the signal ratio in the repeat runs, not every such curve was filed as active; the % refers to the signal ratio; note: series mostly up to about 77 µM; % is set by controls: 0 for no effect and ±100 for the full control effect). In outline:
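SBE-bla HEK 293T, 4,000 cells/well, plated o/n; cpd in DMSO, 5 hr, 37 C/5% CO2; B/G FRET substrate 2 hr RT; ex 405, em 460/530 nm.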

For test [19], the target named is Voltage-gated inwardly rectifying potassium channel KCNH2 (Homo sapiens) (UniProt Q12809). In words: Human Ether-a-go-go-Related Gene (hERG) channel small molecule antagonists: fluorescence cell-based qHTS assay (AID 1671200). Note: nearly all actives have a fitted effect of over 50% in size. Note: potency is the fitted concentration of half-maximal effect. In short, it runs like this:
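Channel function was assessed by thallium flux. Cells seeded the previous day and kept at 37 C took up FluxOR II dye over 1 h in the dark at room temperature, then sat another 10 min before stimulation.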
(In general: The hERG channel carries a current that helps repolarise heart muscle cells.)

Test [20] is described as follows: qHTS assay to identify small molecule antagonists of the sonic hedgehog signaling (Shh) pathway (AID 1259369; calls by dose curve; note: nearly all actives have a fitted effect of over 45% in size; note: potency is the fitted concentration of half-maximal effect). In outline: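 Antagonist mode: compound added to 3T3 Gli1-Luc cells followed by conditioned-medium stimulation, 24 h at 37 C, 5% CO2. Inhibition taken as loss of Gli1-driven luciferase luminescence.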

Where “and” joins values, the source holds several entries; their conditions need not be identical. Identical values can stand only once. Values without a mark were called inactive. Inconclusive results are not listed. Calls of active or inactive are those of the source. Unless noted, calls come from the whole dose curve; as a rule, active = well fitted curve in the direction sought with a large enough effect in the repeat runs; inconclusive = weak or mixed curves; inactive = no such curve, though single readings can be large; an effect the other way counts as inactive or inconclusive.

Sequence of Voltage-gated inwardly rectifying potassium channel KCNH2 (Homo sapiens) (Q12809 whole entry, looked up): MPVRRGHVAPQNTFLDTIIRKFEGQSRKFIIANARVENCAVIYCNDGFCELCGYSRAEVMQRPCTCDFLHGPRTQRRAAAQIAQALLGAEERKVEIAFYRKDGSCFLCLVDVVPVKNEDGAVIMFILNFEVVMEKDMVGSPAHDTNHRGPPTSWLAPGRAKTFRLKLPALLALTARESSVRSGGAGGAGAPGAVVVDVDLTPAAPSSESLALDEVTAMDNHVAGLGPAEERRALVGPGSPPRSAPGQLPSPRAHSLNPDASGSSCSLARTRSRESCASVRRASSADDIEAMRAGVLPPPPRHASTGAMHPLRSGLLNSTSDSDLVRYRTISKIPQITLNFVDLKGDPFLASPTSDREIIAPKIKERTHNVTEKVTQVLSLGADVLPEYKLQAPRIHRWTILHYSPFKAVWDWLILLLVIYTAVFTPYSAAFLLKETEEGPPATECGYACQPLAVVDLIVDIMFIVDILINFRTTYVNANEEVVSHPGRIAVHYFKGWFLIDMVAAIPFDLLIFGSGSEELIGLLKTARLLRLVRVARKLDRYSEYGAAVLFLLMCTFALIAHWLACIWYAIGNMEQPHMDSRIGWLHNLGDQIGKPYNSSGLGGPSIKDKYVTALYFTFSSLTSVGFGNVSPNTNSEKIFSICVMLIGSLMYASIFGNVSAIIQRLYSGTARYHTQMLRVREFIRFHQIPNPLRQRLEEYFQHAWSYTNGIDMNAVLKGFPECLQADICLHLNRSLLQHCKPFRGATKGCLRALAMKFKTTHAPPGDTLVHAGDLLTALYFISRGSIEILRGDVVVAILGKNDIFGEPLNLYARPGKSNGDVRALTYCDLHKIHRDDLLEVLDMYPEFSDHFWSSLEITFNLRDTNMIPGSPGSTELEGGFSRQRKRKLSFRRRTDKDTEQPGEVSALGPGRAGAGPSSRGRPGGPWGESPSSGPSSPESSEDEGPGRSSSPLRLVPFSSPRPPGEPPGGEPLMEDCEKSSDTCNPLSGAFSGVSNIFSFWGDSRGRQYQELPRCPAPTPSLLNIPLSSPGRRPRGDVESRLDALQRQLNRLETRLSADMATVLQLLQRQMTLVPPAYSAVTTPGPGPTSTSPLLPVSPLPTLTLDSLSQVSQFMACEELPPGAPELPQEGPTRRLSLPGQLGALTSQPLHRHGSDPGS

For the compound `Oc1c(I)cc(I)cc1I`, the Potency entry in test [1], in [2], in [3], in test [4], in test [6] and in test [7] was “inactive” throughout. In addition, the Potency entry in test [9], in test [10], in test [11], in test [12], in test [15] and in [16] was “inactive” in each case. For the same compound, the Potency entry in test [19] is “inactive”. Also, the max response in test [5] was -25%. For the same compound, the compound was called inactive in [8], in test [13], in [14], in test [17] and in test [18].

Consider `N#Cc1cc([N+](=O)[O-])ccc1N`, for which the Potency entry in [1], in test [2], in test [3], in test [4], in [6] and in test [7] was “inactive” each time. Moreover, the Potency entry in test [9], in test [10], in test [11], in [12] and in test [19] was “inactive” each time. Moreover, in test [5], the max response was -6.49%. Moreover, the call in test [8], in [13], in test [14], in test [17] and in test [18] was inactive.

Turning to `CCOC(=O)C(O)(c1ccc(Cl)cc1)c1ccc(Cl)cc1`, the Potency was 44.1 µM (active) and 43.6 µM (active) in test [1]; 44.1 µM (active) in test [4]; 22.1 µM (active) and 34.7 µM (active) in [5]; 7.77 µM (active) and 19.3 µM (active) in test [20]; 22.1 µM (active) and 21.9 µM (active) in [19]. In addition, the Potency entry in [3], in [6], in [7], in [9], in test [10] and in test [11] was “inactive” in each case. Besides, the Potency entry in [12], in test [15] and in test [16] was “inactive” each time. For the same compound, the outcome in test [8], in test [13], in test [17] and in test [18] was inactive.

Turning to `O=S(=O)(C(Cl)(Cl)Cl)C(Cl)(Cl)Cl`, the Potency in test [1] was 49 µM (active); in [3], 34.7 µM (active); in test [4] it was 17.4 µM (active); in [5], 8.71 µM (active); in test [6], 38.9 µM (active); in [7] it was 34.7 µM (active). For the same compound, the Potency is 24.5 µM (active) in test [9]; 34.7 µM (active) in test [11]; 54.5 µM (active) in test [12]; 2.17 µM (active) in [20]; 24.5 µM (active) in test [19]. The Potency result in [2] and in test [15] was “inactive” each time. In addition, the compound was classed as inactive in test [8], in [14] and in [18].

For the compound `CO/C=C(/C(=O)OC)c1ccccc1Oc1cc(Oc2ccccc2C#N)ncn1`, the Potency result in [2], in [3], in test [6], in [9], in test [11] and in test [19] was “inactive” in each case. Further, the Potency in test [4] was 4.9 µM (active); in [5], 33.8 µM (active); in test [12], 24.3 µM (active); in test [20] it was 0.327 µM (active); in test [15], 21.7 µM (active); in [16], 34.7 µM (active). The call in test [13] and in test [14] was inactive.

Turning to `Cc1cc(C)c(C(=O)P(=O)(c2ccccc2)c2ccccc2)c(C)c1`, the Potency in test [1] was 38.9 µM (active); in test [5], 38.9 µM (active); in test [20] it was 4.33 µM (active); in test [19], 19.5 µM (active). The Potency entry in test [2], in [3], in test [7], in [9], in test [11] and in test [12] was “inactive” in each case. Further, the Potency result in test [16] was “inactive”. Further, the result in test [13], in [14] and in test [18] was inactive.

`Nc1ccc(Cl)cc1Cl`: the Potency entry in [2] is “inactive”.

Turning to `Oc1c(Cl)ccc(Cl)c1Cl`, the Potency entry in [2] is “inactive”.

Turning to `Clc1ccccc1-c1ccccc1Cl`, the Potency result in [3], in test [6], in test [7], in test [10], in test [11] and in [12] was “inactive” each time. In addition, the Potency entry in test [20], in test [15] and in test [16] was “inactive” each time. Further, the Potency in [4] was 31.4 µM (active); in [9] it was 35.2 µM (active); in test [19] it was 27.9 µM (active). The outcome in [8], in test [13] and in test [18] was inactive.

The record behind these values is PubChem BioAssay (Tox21).
